Results published in PubChem BioAssay (NCI).
About 83,000 compounds went through this panel and 20% of them were active in at least one assay; those are over-represented in the sample as a whole.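 Plates (96-well) were seeded with cells, treated with compound at one concentration, and incubated for 48 hours before percent growth was determined.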 A number with no mark means an inactive call. Active and inactive are the calls of the source. How the source made its calls: active means growth percent below 10; inactive means the rest.

How the values were obtained:
Assay in all cases: NCI-60 one-dose screen, 48 h (100 = growth as untreated, 0 = no growth, -100 = all killed)
Details in all cases: 10 µM unless noted
HCT-15 colon = test system: HCT-15 colon
HT29 colon = test system: HT29 colon
SNB-75 CNS = test system: SNB-75 CNS
SNB-19 CNS = test system: SNB-19 CNS
U251 CNS = test system: U251 CNS
PC-3 prostate = test system: PC-3 prostate
SK-MEL-5 melanoma = test system: SK-MEL-5 melanoma
UACC-62 melanoma = test system: UACC-62 melanoma
LOX IMVI melanoma = test system: LOX IMVI melanoma
SK-MEL-28 melanoma = test system: SK-MEL-28 melanoma
SN12C renal = test system: SN12C renal
UO-31 renal = test system: UO-31 renal
TK-10 renal = test system: TK-10 renal
ACHN renal = test system: ACHN renal
CAKI-1 renal = test system: CAKI-1 renal
A498 renal = test system: A498 renal
CCRF-CEM leukemia = test system: CCRF-CEM leukemia
MOLT-4 leukemia = test system: MOLT-4 leukemia
SK-MEL-2 melanoma = test system: SK-MEL-2 melanoma
EKVX NSCLC = test system: EKVX NSCLC

Structure (SMILES) | growth (HCT-15 colon) | growth (HT29 colon) | growth (SNB-75 CNS) | growth (SNB-19 CNS) | growth (U251 CNS) | growth (PC-3 prostate) | growth (SK-MEL-5 melanoma) | growth (UACC-62 melanoma) | growth (LOX IMVI melanoma) | growth (SK-MEL-28 melanoma) | growth (SN12C renal) | growth (UO-31 renal) | growth (TK-10 renal) [%] | growth (ACHN renal) | growth (CAKI-1 renal) | growth (A498 renal) | growth (CCRF-CEM leukemia) | growth (MOLT-4 leukemia) | growth (SK-MEL-2 melanoma) | growth (EKVX NSCLC)
N#Cc1c(-c2cccc(Cl)c2)cc(-c2cccnc2)[nH]c1=O | 44.8% | 115% | 61.1% | 67.9% | 71.8% | 87.3% | 67.1% | 36.6% | 81.2% | 64.4% | 82.6% | 64.3% | 127 | 89% | 72.8% | 101% | 71.5% | 72.1% |  | 
Cc1c(O)cc(-c2cnc(N/N=C/c3ccccc3)s2)c(O)c1C | 79.1% | 104% | 98% | 105% | 97.9% |  | 85.8% | 81.9% | 79.9% | 92.2% | 95.6% | 79.9% | 129 | 99.4% | 91.7% | -20.4% (active) | 8.48% (active) | 9.73% (active) | 104% | 87.2%
N#Cc1c(-c2ccc(Cl)cc2)nc(NN=Cc2ccc[nH]2)nc1N1CCOCC1 | 78.9% | 66.2% | -13.5% (active) | 74.2% | 56.4% |  | 85.2% | 88% | 87.8% | 90.8% | 40.1% | 14.8% | 63.3 | 82.5% | 63.2% | 31.7% | 20.8% | 17.4% | 98.8% | 66%
Cc1ccc2c(c1)=C/C(=C\c1cc(-c3ccccc3)[nH]c1O)C(=O)N=2 | 26.7% | 7.77% (active) | 48% | 34.1% | 40.1% |  | 47% | 29.9% | 35.8% | 60.8% | 42.5% | 55.4% | 68.3 | 65.6% | 42.3% | 24.7% | 20% | 18.8% | 3.31% (active) | 52%
Cc1ccc2nc(-c3ccc(C(=O)N/N=C/c4ccc([N+](=O)[O-])cc4)cc3)[nH]c2c1 | 102% | 102% | 97.1% | 104% | 107% |  | 98.5% | 97.4% | 98.8% | 112% | 106% | 86.4% | 127 | 104% | 97.4% | 82.8% | 95.3% | 93.4% | 116% | 108%
CN(C)c1ccc([C@@H](C(=O)Nc2cccc([N+](=O)[O-])c2)N(C(=O)c2cc3ccccc3[nH]2)c2cccc([N+](=O)[O-])c2)cc1 | 103% | 101% | 78.2% | 97.8% | 88.8% |  | 97.7% | 86.7% | 88% | 112% | 97.8% | 67.6% | 117 | 93.3% | 92.5% | 70.5% | 96.1% | 92% | 113% | 90.7%
Nc1nc(C(=O)N/N=C/c2ccc(F)cc2)nn1-c1ccc(S(N)(=O)=O)cc1 | 108% | 98.5% | 83.1% | 95.2% | 98.4% | 107% | 107% | 94.4% | 94.1% | 107% | 93.8% | 81.4% |  | 99.2% | 90.4% | 100% |  | 111% |  | 101%
COc1ccc(OC)c(Nc2nnc(-c3cc(OC)c(OC)c(OC)c3)o2)c1 | 99% | 86.8% | 101% | 96.7% | 105% |  | 93.9% | 87.8% | 97.9% | 102% | 89.5% | 89.6% | 103 | 105% | 100% | 89.9% | 121% | 84.1% | 99.7% | 99.8%
Fc1cccc(CNc2c3ccccc3nc3ccccc23)c1 | 22.9% | 14.3% | 63% | 35.9% | 35.2% |  | 60.5% | 50.3% | 12.3% | 78.5% | 32.8% | 24% | 64.1 | 17.1% | 27% | -12.6% (active) | 46.3% | 14.9% | 81.4% | 32%
COc1cc(Cc2cc(OC)c(O)c(OC)c2)cc(OC)c1O | 60.9% | 110% | 82.2% | 102% | 102% |  | 101% | 94.9% | 80.7% | 82.4% | 97.7% | 120% | 107 | 106% | 73.9% | 88.6% | 59.9% | 74.9% | 76.6% | 110%
CN(C)/C(N)=N/N=C(\c1ccccc1)c1ccccn1 | 90.5% | 110% | 101% | 106% | 96.7% | 81.5% | 95.5% | 105% | 93% | 113% | 99.4% | 83.6% | 94.6 | 95.7% | 97.1% | 105% | 81.4% | 91.5% |  | 112%
O=C(/C=C/C12c3ccccc3C(c3ccccc31)C1C(=O)NC(=O)C12)c1ccc(Cl)cc1Cl (stereo not drawn) | 11% | 1.07% (active) | 25.1% | 27% | 7.87% (active) |  | 36.8% | 12.5% | -25.6% (active) | 4.9% (active) | 9.38% (active) | 32.4% | 22.4 | 28.2% | 25.5% | 35.7% |  | -0.49% (active) | -2.62% (active) | 36.4%
Cc1ccc2c(/C=C/C(=O)c3cc(CN4CCOCC4)c(O)c4nc(C)ccc34)cc(CN3CCOCC3)c(O)c2n1 | 0.566% (active) | -6.31% (active) | 23.3% | 36.4% | -24% (active) |  | 4.68% (active) | -0.641% (active) | -66.8% (active) | -19.9% (active) | 7.92% (active) | -16.8% (active) | 17.8 | -26.3% (active) | 12.9% | -16.5% (active) | 3.28% (active) | -2.3% (active) | -2.61% (active) | 31.5%
Cc1cc(C(=O)CCCC(=O)c2cc(C)c(O)c(C)c2)cc(C)c1O | 79.2% | 92.3% |  | 88.1% | 89.6% | 84.1% | 29.2% | 96.8% | 87.2% | 105% | 97.8% | 83.6% | 105 | 91% | 93.5% | 91.9% | 96.6% | 106% | 101% | 
O=C(/C=C/c1ccco1)Nc1ncc(Cc2cc(Cl)ccc2Cl)s1 | 13.5% | 9.68% (active) |  | 44.8% | 18.9% | 25.3% | 15.2% | 26.9% | 25.9% | 57% | 29.6% | 36.6% | 51.5 | 35.7% | 36.5% | 10.3% | 17.3% | 14% | 36.3% | 34.2%
COc1ccc(/C=C2\CN(C(=O)C(Cl)Cl)C/C(=C\c3ccc(OC)c(OC)c3)C2=O)cc1OC | -38.9% (active) | 10.8% |  | 6.34% (active) | -17.4% (active) | -7.16% (active) | -58.8% (active) | -59.6% (active) | -67.8% (active) | -8.59% (active) | -60.6% (active) | -99% (active) | 22 | -82.7% (active) | -17.2% (active) | -48.2% (active) | 12% |  | 14.9% | 8.31% (active)
